Inconclusive results are not listed. Entries that show only a call come without a potency. Calls of active or inactive are those of the source. The call rests on the fitted dose curve.
Assay: qHTS for Inhibitors of Cell Surface uPA Generation: Wild-type Protective Antigen (WT-PrAg) Counterscreen for Cherry-picked Compounds
Details: cells, WT protective antigen toxicity counterscreen; series mostly up to 115 µM
In the case of `CC1CS(=O)(=O)CCN1N=Cc1ccc([N+](=O)[O-])o1` (stereo not given), the Potency is reported as “inactive”.
In the case of `CCOC(=O)C1CCCN(CC(=O)Nc2ccc(C(=O)Nc3ccccc3OC)cc2)C1` (stereo not given), the Potency is reported as “inactive”.
With `NC(=O)c1cc2ccncc2c2ccccc12` the Potency was “inactive”.
In the case of `Cn1cccc1Cc1nnc(SCC(=O)Nc2ccc3c(c2)OCCO3)n1-c1ccc(F)cc1`, the Potency is reported as “inactive”.
With `Cc1ccc(N2C(=O)CC(N3CCN/C3=C3\CC/C(=C\c4ccccc4)C3=O)C2=O)cc1` (stereo not given) the Potency was “inactive”.
For `COc1ccc([C@H]2[C@H](C(=O)OC(C)(C)C)N3N=Cc4ccccc4C3C23C(=O)c2ccccc2C3=O)cc1OC` (stereo not given in full), the Potency was “inactive”.
In the case of `CCc1c(C)sc(NC(=S)N2CC(C)OC(C)C2)c1C(=O)OC` (stereo not given), the Potency is reported as “inactive”.
With `COc1cccc2c1Oc1ncccc1N(C(=O)CCC(=O)NCc1ccc(C)cc1)C2` the Potency was “inactive”.
For `C/C(=N\NC(=O)c1cccc([N+](=O)[O-])c1)c1cccnc1`, the Potency was “inactive”.
With `CN(C)c1cccc(C(=O)N(C)C2CCCN(Cc3ccccc3F)C2)c1` (stereo not given) the Potency was 23.3 µM (active).
With `CC1CN(C(=O)CCC(=O)NCc2ccccc2)c2ccccc2S1` (stereo not given) the Potency was “inactive”.
For `Cc1cccc(N2C(=O)N3[C@H](c4ccc(F)cc4)[C@@H]4C(=O)N(C5CCCCC5)C(=O)[C@@H]4[C@]3(Cc3ccc(Cl)cc3)C2=O)c1`, the Potency was “inactive”.
In the case of `Cc1ccc(NC(=O)CSc2nncn2N)cc1C`, the Potency is reported as “inactive”.
For `O=C(COc1cc2oc(=O)cc(-c3ccccc3)c2cc1Cl)NC(Cc1c[nH]c2ccc(O)cc12)C(=O)O` (stereo not given), the Potency was “inactive”.
In the case of `Clc1ccccc1N1CCN(c2ncnc3nc[nH]c23)CC1`, the Potency is reported as “inactive”.
With `CC1=NN(C(N)=S)C(=O)C1N=Nc1ccccc1C(=O)O` (stereo not given) the Potency was “inactive”.
In the case of `CN1CCN(c2ccc(S(=O)(=O)N3CCOCC3)cc2NC(=O)CSCc2ccccc2)CC1`, the Potency is reported as “inactive”.
For `O=C(OCC(=O)N1CCOCC1)c1c(Cl)ccc(Cl)c1Cl`, the Potency was “inactive”.
With `COc1ccccc1NC(=O)N1C[C@@H]2C[C@@H](C1)c1cccc(=O)n1C2` the Potency was “inactive”.
In the case of `Cn1c(=O)n(CC(=O)O)c(=O)c2c1nc1n2CCCN1CCc1ccccc1`, the Potency is reported as “inactive”.
In the case of `Cc1ccc(S(=O)(=O)N2CCOCC2)cc1C(=O)OC1CCOC1=O` (stereo not given), the Potency is reported as “inactive”.
With `Cc1ccc(C)c(N2N=C(C(=O)N(CC(C)C)c3c(N)n(Cc4ccccc4)c(=O)[nH]c3=O)CCC2=O)c1` the Potency was “inactive”.
In the case of `CCC(=O)N(Cc1cc2ccc(C)cc2[nH]c1=O)c1ccccc1OC`, the Potency is reported as “inactive”.
With `CC(OC(=O)c1cccc(-n2cnnn2)c1)C(=O)Nc1ccc(F)c(F)c1F` (stereo not given) the Potency was “inactive”.
With `CCOC(=O)C1CCN(CC(=O)Nc2cc(C)nn2-c2nc3ccccc3s2)CC1` the Potency was “inactive”.
In the case of `Cc1ccc(C(O)(COC(=O)C(C)C)COC(=O)C(C)C)c(O)c1`, the Potency is reported as “inactive”.
For `CCOC(=O)C1=CC[C@@H](c2cc3ccc(OC)cc3n2C)N(S(=O)(=O)c2ccc(C)cc2)[C@H]1C(=O)OCC`, the Potency was “inactive”.
For `CCCCn1c(N)c(N(Cc2ccccc2OC)C(=O)COc2ccc(C)cc2)c(=O)[nH]c1=O`, the Potency was “inactive”.
In the case of `COc1cc(F)ccc1S(=O)(=O)n1c(C)nc2ccccc21`, the Potency is reported as “inactive”.
In the case of `O=C(O)CCc1nn2c3ccccc3n(CC(=O)O)c2nc1=O`, the Potency is reported as “inactive”.
For `COCCn1nnnc1C(C(C)C)N1CCCC(C)C1` (stereo not given), the Potency was “inactive”.
For `CCC(C(=O)NCc1ccc(C)cc1)c1ccccc1` (stereo not given), the Potency was “inactive”.
In the case of `COc1cccc(C(=O)NCC(c2ccco2)N2CCc3ccccc3C2)c1` (stereo not given), the Potency is reported as “inactive”.
For `COc1ccc(NC(=O)/C(N=Nc2cc(S(=O)(=O)Nc3ccc(OC)cc3)ccc2OC)=C(\C)O)cc1`, the Potency was “inactive”.
In the case of `Cc1ccc(NC(=S)N2CCN(Cc3ccc4c(c3)OCO4)CC2)c(C)c1`, the Potency is reported as “inactive”.
With `C[C@H](CO)N1C[C@H](C)[C@H](CN(C)S(=O)(=O)c2cn(C)cn2)Oc2ccc(NC(=O)Nc3ccc(C(F)(F)F)cc3)cc2CC1=O` the Potency was “inactive”.
In the case of `COC(=O)C1=CN(Cc2ccc(F)cc2)C=C(C(=O)OC)C1c1ccc(O)c(OC)c1`, the Potency is reported as “inactive”.
In the case of `COc1ccc(C(=O)NCCCN2CCOCC2)cc1`, the Potency is reported as “inactive”.
With `Cc1cnc(C(=O)OCC(=O)Nc2ccc3c(c2)OCCO3)cn1` the Potency was “inactive”.
With `NC(=O)C1CCN(C(=O)c2cccc3ccccc23)CC1` the Potency was “inactive”.

Source: PubChem BioAssay AID720518 (National Center for Advancing Translational Sciences (NCATS), 2013)
Potency means the concentration at half of the fitted maximal effect.
